Data on 63 molecules can be found in PubChem BioAssay AID624296 (National Center for Advancing Translational Sciences (NCATS), 2012).

The structures appear in SMILES notation. Out of some 350,000 compounds screened, about 9,900 (2.8%) were called active. Not shown: some 15% with an inconclusive outcome. Calls follow the shape of the dose curve; as a rule, active = well fitted activation curve with a large enough effect; inconclusive = small, poorly fitted or top-dose-only effect; inactive = no such curve, though single readings can be large or run the other way. What follows is part of a selection rich in actives, with near analogues and random picks from the rest. Where a call stands in place of a potency, no number is given.
Potency is read from the fitted curve at half-maximal effect.

A short description of this assay: A quantitative high throughput screen for small molecules that induce DNA re-replication in MCF 10a normal breast cells. Also: nearly all actives have a fitted effect of over 50% in size. The note with it: MCF 10A DNA re-replication, Hoechst nuclear intensity, 48 h; series mostly up to 46.1 µM.
As to `COc1cccc(NC(=O)CN(C)CC(=O)Nc2ccc3c(c2)CCC3)c1`, the Potency was 0.651 µM (active).
The same measure for `Nc1ccc2[nH]c(=S)sc2c1`: “inactive”.
`C=CCNC(=O)c1csc(-c2ccccc2)n1`: the Potency result was “inactive”.
With `O=C(COC(=O)c1ccccn1)Nc1cccc2ccccc12` the entry was “inactive”; with `Cn1c(N)c(C(=O)COC(=O)c2cccc(S(=O)(=O)N3CCOCC3)c2)c(=O)n(C)c1=O`, “inactive”; with `CC1=C(C(=O)OCc2ccccc2)C(c2ccc(C(F)(F)F)cc2)NC(=O)N1CCCCCC(=O)O` (stereo not drawn), “inactive”.
With `CCn1c(/C=C/c2ccc([N+](=O)[O-])o2)nc2ccccc2c1=O` the figure was 20.6 µM (active).
With `O=C(O)c1ccccc1/C=N/Nc1ccc(S(=O)(=O)Nc2ccc(Cl)cc2)cc1[N+](=O)[O-]` the entry was “inactive”.
Regarding `CC(C)n1ncc2c(C(=O)Nc3ccc(CC#N)cc3)cc(C3CC3)nc21`, the Potency result was “inactive”.
On to `COC(=O)Cc1cc(=O)oc2c(C)c(O)ccc12`, for which the Potency entry was “inactive”.
The same measure for `N#Cc1ccc(CN2CCN(CC(=O)Nc3ccccc3C(=O)NC3CC3)CC2)cc1`: “inactive”; for `Cc1ccc(-c2nc3ccccc3[nH]2)cc1NC(=O)c1sc2ccccc2c1Cl`: 20.6 µM (active); for `O=C(Cc1cccc2ccccc12)Nc1ccc2oc(-c3ccccc3)nc2c1`: “inactive”.
The same measure for `CS(=O)(=O)c1ccc(Cl)c(NC(=O)Nc2ccccc2)c1`: “inactive”; for `COc1ccc(S(=O)(=O)N(C)C[C@H]2Oc3c(NC(=O)Nc4ccc5c(c4)OCO5)cccc3C(=O)N([C@H](C)CO)C[C@@H]2C)cc1`: “inactive”.
The same measure for `CCN1C[C@@H]2[C@@H]3C(=O)N(C)C(=O)[C@@H]3[C@](C)(C1=O)N2C(=O)c1ccccc1`: “inactive”; for `O=C1c2cccc3c([N+](=O)[O-])ccc(c23)C(=O)N1CC1CCCO1` (stereo not drawn): 18.4 µM (active); for `CC(=O)c1c(N2CCOCC2)nc(=S)n(Cc2ccccc2)c1C`: “inactive”.
As for `Cc1ccc2nc(Nc3ccccc3)cc(C)c2c1`, the Potency result was “inactive”.
With `O=C(NCc1ccc2c(c1)OCO2)c1ccc(Cl)s1` the entry was “inactive”.
With `CC(=O)NCc1ccc(-c2csc(NC(=O)CCCc3nc4ccccc4c(=O)[nH]3)n2)cc1` the entry was “inactive”.
The same measure for `O=C(CCn1c(=O)[nH]c2ccccc2c1=O)NCCCN1CCN(c2cccc(Cl)c2)CC1`: “inactive”; for `Cc1cccc(COc2ccccc2/C=N/Nc2ccc([N+](=O)[O-])cc2)c1`: 10.3 µM (active).
As for `CSCCC(NC(=O)COc1ccccc1)C(=O)OCc1ccc(Cl)cc1` (stereo not drawn), the Potency entry is “inactive”.
The same measure for `O=C(Cn1cnc2c(OCc3ccccc3)ncnc21)NCCCn1ccnc1`: “inactive”; for `COc1ccc(-c2csc(NC3OC(=O)c4ccccc43)n2)cc1` (stereo not drawn): 11.6 µM (active).
With `COc1ccc(S(=O)(=O)N(C)C[C@H]2Oc3ccc(NS(=O)(=O)c4cccs4)cc3CC(=O)N([C@H](C)CO)C[C@H]2C)cc1` the entry was “inactive”.
The same measure for `CCN(C[C@H]1N[C@@](Cc2ccccc2)(C(=O)OC)[C@H]2C(=O)N(Cc3ccccc3)C(=O)[C@@H]12)C(=O)c1ccc(C)cc1`: “inactive”; for `O=C(CC(O)(C(F)(F)F)C(F)(F)F)Nc1ccc(Cl)c(Cl)c1`: 5.8 µM (active); for `CSCCNC(=O)c1ccc2nc(Cc3ccccc3F)oc2c1`: “inactive”.
On to `Cc1ccc(S(=O)(=O)N(C)C)cc1NC(=O)CN1c2cccc3cccc(c23)S1(=O)=O`, for which the Potency entry was “inactive”.
The same measure for `COC(=O)c1cc(C)sc1NC(=O)CC1Nc2ccccc2NC1=O` (stereo not drawn): “inactive”.
With `Cc1cc(C)c(C#N)c(SCC(=O)N(CC(C)C)C2CCS(=O)(=O)C2)n1` (stereo not drawn) the entry was “inactive”; with `Cc1ccc(-n2c(=O)c(C#N)cc3c(=O)n4ccccc4nc32)cc1C`, 10.3 µM (active); with `CC[C@]12c3[nH]c4cc(CCC(=O)N(C)C)ccc4c3CCN1C(=O)[C@@H](CC(=O)NCc1ccco1)C[C@@H]2C(=O)N1CCN(C(=O)c2ccco2)CC1`, “inactive”.
The same measure for `CCOC(=O)c1ccc(NC(=O)C2CC(=O)N(c3ccc4c(c3)OCCO4)C2)cc1` (stereo not drawn): “inactive”; for `COc1ccc(-c2cc(-c3ccc(N)cc3)nc(N)c2C#N)cc1OC`: 23.1 µM (active).
`COc1ccc(C(C(O)C(=O)c2c[nH]c3ccccc23)N2CCN(c3ccccc3)CC2)cc1` (stereo not drawn): the Potency entry was “inactive”.
With `S=C(Nc1cccc(Cl)c1)Nc1ccc2cn[nH]c2c1` the entry was “inactive”; with `COc1ccc(CCC(=O)N2CCN(S(=O)(=O)c3ccc(OC)cc3)CC2)cc1`, “inactive”; with `COc1cc(NC(=O)c2[nH]cnc2C(N)=O)cc(C(=O)Nc2cccc(C(F)(F)F)c2)c1`, 7.31 µM (active).
In the case of `C/C(=N\Nc1ccc(Cl)nn1)c1ccccc1O`, the Potency entry is “inactive”.
With `CCCN1C2CCCC1CC(NC(=O)NC13CC4CC(CC(C4)C1)C3)C2` (stereo not drawn) the entry was “inactive”.
With `O=C(COC(=O)c1ccc(O)cc1O)NC(=O)c1ccccc1` the entry was “inactive”; with `CCOC(=O)CSc1ncc(-c2cccc(Cl)c2)cn1`, “inactive”; with `COC(=O)c1cc(Oc2ccc(S(=O)(=O)N3CCOCC3)cc2[N+](=O)[O-])cc(C(=O)OC)c1`, “inactive”.
Turning to `CCOC(=O)C1=C(CC)Nc2ccccc2N=C1NC(=O)c1cccc(S(=O)(=O)N2CCCC2)c1`, the Potency is 23.1 µM (active).
With `O=C(N/N=C/c1ccc([N+](=O)[O-])o1)c1cccc(S(=O)(=O)N2CCOCC2)c1` the entry was “inactive”.
With `CC(=O)c1ccc(NC(=O)C(C)OC(=O)c2ccc(NS(=O)(=O)c3ccc4[nH]c(=O)[nH]c4c3)cc2)cc1` (stereo not drawn) the entry was “inactive”; with `CCC(C(=O)N1CCN(S(=O)(=O)c2sc(C(=O)O)c(C)c2C(=O)O)CC1)c1ccccc1` (stereo not drawn), “inactive”; with `CN(CC(=O)Nc1ccc(Cl)c(C(F)(F)F)c1)C(=O)CCC(=O)c1ccccc1`, “inactive”.
The same measure for `Nc1ccc2c(c1)C(=Cc1cccnc1)c1ccccc1-2`: “inactive”; for `O=C(N/N=C/c1ccccn1)c1cccnc1`: “inactive”; for `Cc1ccc2nc3c(cc(C(=O)NCCc4ccccc4)c(=N)n3CC3CCCO3)c(=O)n2c1` (stereo not drawn): 6.51 µM (active).
On to `O=C(COC(=O)CNC(=O)C1CCCCC1)NCc1ccccc1`, for which the Potency entry was “inactive”.
With `CC(NC(=O)CN(C)S(=O)(=O)c1ccc(F)cc1)C1CC2CCC1C2` (stereo not drawn) the entry was “inactive”; with `CCCc1cc(=O)[nH]c(SCC(=O)Nc2ccc(C(=O)Nc3ccccc3OC)cc2)n1`, “inactive”; with `CCOC(=O)C1(Cc2cccc(OC)c2)CCN(Cc2csc(C(C)=O)c2)CC1`, 8.2 µM (active).
The same measure for `Cc1cccc(NC(=O)c2ccc3c(=O)n(CC4CCCO4)c(=S)[nH]c3c2)c1` (stereo not drawn): “inactive”; for `CN(C(=O)COC(=O)c1cc(=O)[nH]c2ccccc12)C1CCCCC1`: “inactive”; for `Cc1cccc(-c2oc3ccc(-c4ccc5c(c4)OCO5)cc3c2C#Cc2cncn2C)c1`: “inactive”.
`O=C(Nc1cccc(S(=O)(=O)N2CCCC2)c1)c1cncc(Br)c1`: the Potency entry was “inactive”.
The same measure for `COc1ccc(C2CC(=O)Nc3sc(=N)c4c(N)c(C#N)c(N)nc4c32)cc1OC` (stereo not drawn): “inactive”.
